This is an account of results in PubChem BioAssay (NCATS).

SMILES strings stand for the structures. Where “and” joins values, the source holds several entries; their conditions need not be identical. Equal entries are not always repeated. Records with an inconclusive call do not appear. Calls of active or inactive are those of the source. Calls follow the shape of the dose curve; as a rule, active = well fitted curve in the direction sought with a large enough effect; inconclusive = small, poorly fitted or top-dose-only effect, or another doubt; inactive = no such curve, though single readings can be large; an effect the other way counts as inactive or inconclusive.

Test [1] concerns the target Cytochrome P450 2C9 (Homo sapiens) (UniProt P11712). The test is described as follows: qHTS Assay for Inhibitors and Substrates of Cytochrome P450 2C9 (AID 883). Also: % is scaled to controls: 0 for no effect and ±100 for the full control effect; nearly all actives have a fitted effect of over 60% in size. Summed up:
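Human CYP2C9 (10nM) hydroxylated Luciferin-H (100uM, at its KM) to luciferin in 25mM KPO4. Compound was preincubated 10 min at 37C, then NADPH regeneration started a 60 min reaction at 37C. Luminescence was read after detection reagent, normalized to 57uM sulphaphenazole.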

For test [2], the target named is Cytochrome P450 3A4 (Homo sapiens) (UniProt P08684). Description: qHTS Assay for Activators of Cytochrome P450 3A4 (AID 885). Also: nearly all actives have a fitted effect of over 65% in size. The gist of the method:
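Luminescent readout of luciferin formed from 25 uM Luciferin-PPXE (KM level) by 20 nM CYP3A4 in 200 mM KPO4, with 60 min NADPH-driven reaction at room temperature after 10 min compound exposure. Ketoconazole (57 uM) defined 100% inhibition.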

For test [3], the target named is Cytochrome P450 2D6 (Homo sapiens) (UniProt P10635). Description: qHTS Assay for Inhibitors and Substrates of Cytochrome P450 2D6 (AID 891).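 Also: luciferin methyl ether substrate demethylated by CYP2D6 with NADPH regeneration; % is scaled to controls: 0 for no effect and ±100 for the full control effect; nearly all actives have a fitted effect of over 60% in size.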 Summed up: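 Luminescent read-out of luciferin formed by 5 nM human CYP2D6 demethylating 30 uM Luciferin-ME EGE (Km level) over 60 min at room temperature after NADPH regeneration addition. Data normalized to full inhibition by 1.43 uM quinidine.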

The target in test [4] is Cytochrome P450 2C19 (Homo sapiens) (UniProt P33261). Description: qHTS Assay for Inhibitors and Substrates of Cytochrome P450 2C19 (AID 899). Also: nearly all actives have a fitted effect of over 60% in size. Also: potency is read from the fitted curve at half-maximal effect. The gist of the method: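 Human CYP2C19 (5nM) with Luciferin-H EGE at 10uM (its KM) in 50mM KPO4 was preincubated with compound for 10 min at 37C. NADPH regeneration started a 60 min 37C reaction. Luciferin was read by luminescence, normalized to 57uM ketoconazole.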
Cytochrome P450 2C19 (Homo sapiens), sequence (P33261 whole entry, looked up): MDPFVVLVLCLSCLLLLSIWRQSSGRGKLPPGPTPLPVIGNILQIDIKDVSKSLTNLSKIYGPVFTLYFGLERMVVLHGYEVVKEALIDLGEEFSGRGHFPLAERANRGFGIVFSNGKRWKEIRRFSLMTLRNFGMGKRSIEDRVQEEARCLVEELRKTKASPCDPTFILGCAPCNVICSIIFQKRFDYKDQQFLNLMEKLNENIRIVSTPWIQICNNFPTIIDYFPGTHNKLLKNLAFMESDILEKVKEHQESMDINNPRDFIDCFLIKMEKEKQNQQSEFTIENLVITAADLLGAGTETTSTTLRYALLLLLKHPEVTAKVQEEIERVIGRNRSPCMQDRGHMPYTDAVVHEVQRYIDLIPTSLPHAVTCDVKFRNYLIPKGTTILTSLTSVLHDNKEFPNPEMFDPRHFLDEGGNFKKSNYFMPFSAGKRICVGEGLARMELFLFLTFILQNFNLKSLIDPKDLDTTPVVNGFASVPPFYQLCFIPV

Cytochrome P450 2C9 (Homo sapiens), sequence (P11712 whole entry, looked up): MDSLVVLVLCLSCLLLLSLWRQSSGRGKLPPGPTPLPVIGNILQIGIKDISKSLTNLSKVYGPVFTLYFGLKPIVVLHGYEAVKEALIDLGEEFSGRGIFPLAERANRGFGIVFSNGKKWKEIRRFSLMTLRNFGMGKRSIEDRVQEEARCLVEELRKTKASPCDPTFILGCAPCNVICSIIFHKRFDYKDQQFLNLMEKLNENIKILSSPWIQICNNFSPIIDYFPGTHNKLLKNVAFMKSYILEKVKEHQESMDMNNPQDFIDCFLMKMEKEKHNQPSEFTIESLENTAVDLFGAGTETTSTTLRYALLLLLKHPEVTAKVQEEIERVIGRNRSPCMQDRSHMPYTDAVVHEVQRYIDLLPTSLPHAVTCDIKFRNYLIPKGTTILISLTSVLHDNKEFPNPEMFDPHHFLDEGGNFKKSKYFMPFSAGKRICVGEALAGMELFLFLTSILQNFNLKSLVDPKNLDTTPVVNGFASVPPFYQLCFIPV
Cytochrome P450 3A4 (Homo sapiens), sequence (P08684 whole entry, looked up): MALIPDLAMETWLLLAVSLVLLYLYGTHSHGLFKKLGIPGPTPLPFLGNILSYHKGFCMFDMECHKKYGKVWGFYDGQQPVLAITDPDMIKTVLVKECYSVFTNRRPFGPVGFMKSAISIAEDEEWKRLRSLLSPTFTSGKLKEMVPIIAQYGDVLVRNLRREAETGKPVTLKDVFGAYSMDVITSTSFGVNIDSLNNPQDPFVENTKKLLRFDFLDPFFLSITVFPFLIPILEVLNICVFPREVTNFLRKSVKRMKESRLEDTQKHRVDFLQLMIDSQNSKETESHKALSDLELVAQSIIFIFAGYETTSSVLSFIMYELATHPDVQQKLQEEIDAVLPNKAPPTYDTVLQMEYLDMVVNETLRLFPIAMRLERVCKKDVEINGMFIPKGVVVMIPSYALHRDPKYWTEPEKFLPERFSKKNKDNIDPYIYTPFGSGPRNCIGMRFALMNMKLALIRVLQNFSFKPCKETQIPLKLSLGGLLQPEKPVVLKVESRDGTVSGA
Cytochrome P450 2D6 (Homo sapiens), sequence (P10635 whole entry, looked up): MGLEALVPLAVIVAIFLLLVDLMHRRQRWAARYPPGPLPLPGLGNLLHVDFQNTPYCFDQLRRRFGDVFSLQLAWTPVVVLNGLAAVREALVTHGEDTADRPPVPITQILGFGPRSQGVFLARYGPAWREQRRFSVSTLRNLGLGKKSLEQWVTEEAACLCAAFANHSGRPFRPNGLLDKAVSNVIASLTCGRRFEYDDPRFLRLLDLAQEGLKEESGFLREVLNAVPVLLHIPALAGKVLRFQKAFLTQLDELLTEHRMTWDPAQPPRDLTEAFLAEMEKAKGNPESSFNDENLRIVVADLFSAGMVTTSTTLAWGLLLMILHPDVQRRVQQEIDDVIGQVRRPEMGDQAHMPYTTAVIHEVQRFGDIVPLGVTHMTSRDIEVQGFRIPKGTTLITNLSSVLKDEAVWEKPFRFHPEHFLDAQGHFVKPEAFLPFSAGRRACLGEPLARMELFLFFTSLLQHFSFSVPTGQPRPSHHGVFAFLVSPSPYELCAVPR

`CCC/C=C/C1C(=O)C2OC2C2(OCC(CC)(CC)CO2)C1CO` (centres undefined): the Potency entry in test [1] and in test [3] was “inactive” each time. In test [2], the activity change, positive = activation was -53.3% [at 11.4 µM] (inactive).

As for `C=CCOC(=O)C(C(C)=O)C(NC(=O)OC)c1ccco1` (centres undefined), the Potency result in test [1], in test [3] and in test [4] was “inactive” each time. Also, the activity change, positive = activation in test [2] was -42.1% [at 11.4 µM] (inactive).

For the molecule `CC1CCC2C(=O)OC(Cc3ccccc3)CN2C1c1ccc(Br)cc1` (centres undefined), the Potency result in test [1] and in test [3] was “inactive” in each case. In addition, the activity change, positive = activation in test [2] was -52.5% [at 11.4 µM] (inactive) and -47.1% [at 11.4 µM] (inactive). Besides, the Potency in test [4] is 316 nM (active) and 3.16 µM (active).

On to `CCC(=O)[C@]12O[C@@]3(C4C(=O)OCCC41)N(CC)C(C)=C(C(=O)OC)C(c1ccccc1)N3C2=O` (some centres undefined), for which the Potency result in test [1], in test [3] and in test [4] was “inactive” each time. Further, in test [2], the activity change, positive = activation is -34.2% [at 11.4 µM] (inactive).

With `CCCCCCC1=Cc2cc(OC)c(OC)cc2C(C(C(C)=O)C(=O)OC)O1` (centres undefined), the Potency entry in test [1] and in test [3] was “inactive” in each case. The activity change, positive = activation in test [2] is -57.6% [at 11.4 µM] (inactive).

In the case of `OCC1OC(C#Cc2ccccc2)C=CC1O` (centres undefined), the Potency entry in test [1] and in test [3] was “inactive” throughout. Moreover, the activity change, positive = activation in test [2] is -40.9% [at 11.4 µM] (inactive) and -46.3% [at 11.4 µM] (inactive) and -31.2% [at 11.4 µM] (inactive).

Take `COC(=O)C1=C(C)N(Cc2ccccc2)c2c(C(=O)OC)c(C(=O)OC)c(C(=O)OC)c(=O)n2C1c1ccccc1` (centres undefined): the Potency result in test [1], in test [3] and in test [4] was “inactive” in each case. For the same molecule, in test [2], the activity change, positive = activation is -58.7% [at 11.4 µM] (inactive) and -55.1% [at 11.4 µM] (inactive).

With `COc1ccc(OC2C(O)COC2/C=C/C#Cc2ccccc2)cc1` (centres undefined), the Potency result in test [1], in test [3] and in test [4] was “inactive” in each case. For the same molecule, the activity change, positive = activation in test [2] was -57.7% [at 11.4 µM] (inactive).
